Assay results: PubChem BioAssay (NCATS)
“And” between values parts separate entries of the source, which are not always exact repeats. Equal values may be shown once. Records with an inconclusive call do not appear. The source made the active and inactive calls. The call rests on the fitted dose curve; in most records, active means well fitted inhibition curve with a large enough effect; inconclusive means small, poorly fitted or top-dose-only effect; inactive means flat fitted curve, though single readings scatter.
On the % scale 0 is the no-effect control and ±100 the full control effect; potency means the concentration at half of the fitted maximal effect.

Assay: Primary qHTS for inhibitors of nuclear receptor binding SET domain protein 2 (NSD2) in an isogenic RCH-ACV NSD2 p.E1099K mutant (9B) (AID 1645876); further: nearly all actives have a fitted effect of over 70% in size
Conditions: RCH-ACV (leukaemia line) NSD2 E1099K (9B) viability, CellTiter-Glo, 72 h; series mostly up to 44.9 µM; activity change, negative = viability loss: at the top concentration
In the case of `C/C(=N\N=C(N)N)c1cc(NC(=O)CCCCCCCCC(=O)Nc2cc(/C(C)=N/N=C(N)N)cc(/C(C)=N/N=C(N)N)c2)cc(/C(C)=N/N=C(N)N)c1`, the Potency is reported as 11.5 µM (active).
In the case of `CC1(C)CCCC2(C)C1C(=O)C=C(C(=O)O)C2(O)C(=O)O` (stereo not given), the Potency is reported as 25.8 µM (active).
For `CN1CCN(c2ccc(Nc3cc(-c4cccc(-n5ccc6cc(C7CC7)cc(F)c6c5=O)c4CO)cn(C)c3=O)nc2)CC1`, the Potency was 20.6 µM (active).
With `CCCC1(CCC)CCC2(CCN(CCCN(CC)CC)C2)CC1` the Potency was 2.63 µM (active).
For `O=C1COC2(CCN(S(=O)(=O)c3ccc(-c4ccc5cccnc5c4)cc3)CC2)CN1C1CC1`, the “activity change, negative = viability loss” value was -25% (inactive).
For `C=C(C)C1CCC2(C(=O)O)CCC3(C)C(CCC4C5(C)C(C=O)C(O)C(C)(C)C5CCC43C)C12` (stereo not given), the “activity change, negative = viability loss” value was -26.2% [at 17.3 µM] (inactive).
With `COC1C(OC(=O)/C=C/C=C/C=C/C=C/C(=O)O)CCC2(CO2)C1C1(C)OC1CC=C(C)C` (stereo not given) the “activity change, negative = viability loss” value was -31.7% [at 17.3 µM] (inactive).
For `CN[C@H]1CC[C@@H](c2ccc(Cl)c(Cl)c2)c2ccccc21`, the Potency was 6.68 µM (active) and 9.34 µM (active).
With `C=C(C)[C@@H]1CC[C@]2(C(=O)O)CC[C@]3(C(=O)O)[C@H](CCC4[C@@]5(C)CCC(=O)C(C)(C)C5CC[C@]43C)C12` (stereo not given in full) the Potency was 11.2 µM (active).
For `COc1cccc(-c2cn(-c3ccc(CCN4CCC(O)CC4)cc3)c3ncnc(N)c23)c1`, the Potency was 1.63 µM (active).
With `CCOc1ccc(Cc2nc(-c3c(C)nc4ccccn34)cs2)cc1` the Potency was 0.183 µM (active).
With `CC1(C=O)CCCC2(C)C1CCC13CC(CO)C(CCC12)C3` (stereo not given) the “activity change, negative = viability loss” value was -15.1% (inactive).
For `COc1cc2ncc(-c3ccccc3)nc2cc1OC`, the Potency was 20.5 µM (active).
For `CCOC(=O)c1csc(Nc2ccc(Cl)cc2)n1`, the Potency was 18.3 µM (active).
With `O=c1nc(-c2ccccn2)sc2ccccc12` the Potency was 4.59 µM (active).
In the case of `CC(C)=CCCC1(C)/C=C/C(OC(=O)C=C(C)C)C(C)(O)/C=C/C(=O)/C(CO)=C\C1` (stereo not given), the Potency is reported as 11.2 µM (active).
For `CCC/C=C/C(=O)O[C@H]1CC(C)(C)CC2[C@@]13[C@H](O)C[C@]1(C)[C@@]2(CCC2[C@@]4(C)CC[C@H](O[C@@H]5O[C@H](C(=O)O)[C@@H](O)[C@H](O[C@@H]6O[C@H](CO)[C@H](O)[C@H](O)[C@H]6O[C@@H]6O[C@@H](C)[C@H](O)[C@@H](O)[C@H]6O[C@@H]6OC[C@](O)(CO)[C@H]6O)[C@H]5O[C@@H]5O[C@H](CO)[C@H](O)[C@H](O)[C@H]5O)C(C)(C)C4CC[C@]21C)O[C@H]3O` (stereo not given in full), the Potency was 1.73 µM (active).
In the case of `CC1=C(c2ccc(NC(=O)c3c(F)cccc3F)cc2)CN(c2nccs2)CC1`, the “activity change, negative = viability loss” value is reported as -22.2% (inactive).
For `O=C(Nc1cc(C(F)(F)F)cc(C(F)(F)F)c1)c1cnc(Cl)nc1C(F)(F)F`, the Potency was 25.8 µM (active).
For `CC(=O)OC[C@]12[C@H](OC(C)=O)[C@H](OC(=O)c3ccccc3)[C@@H]3[C@@H](OC(C)=O)[C@]1(OC3(C)C)[C@H](C)C[C@H](OC(C)=O)[C@@H]2OC(=O)c1ccccc1`, the “activity change, negative = viability loss” value was -22.6% [at 17.3 µM] (inactive).
In the case of `CC[C@@H](C)Nc1cc(C(=O)NC2CC3CC[C@@H](C2)N3c2ccc(C(=O)C3CC3)cn2)c(C)cc1C(N)=O` (stereo not given in full), the Potency is reported as 0.0742 µM (active).
For `CCC(C(C)O)n1ncn(-c2ccc(N3CCN(c4ccc(OCC5COC(Cn6cncn6)(c6ccc(F)cc6F)C5)cc4)CC3)cc2)c1=O` (stereo not given), the Potency was 2.05 µM (active).
For `Cc1cccc(C#Cc2cc(F)cc(C#N)c2)n1`, the “activity change, negative = viability loss” value was -9.55% (inactive).
In the case of `COc1c2c(nc3occc13)C(CC=C(C)C)(OC)C(O)CC2` (stereo not given), the “activity change, negative = viability loss” value is reported as -29.2% (inactive).
In the case of `NCC(CNc1nc(Nc2cccc(NC(=O)N3CCCC3)c2)ncc1I)C(=O)c1cccs1` (stereo not given), the Potency is reported as 1.15 µM (active).
